Assay outcomes deposited in PubChem by National Center for Advancing Translational Sciences (NCATS).
Shown are actives, neighbours in structure and some others; about 6.6% of the full set was active somewhere.
HepG2 tox: qHTS for Inhibitors of TGF-b: Cytotox Counterscreen | HepG2 CAGA-GFP viability, ATP luminescence, 18 h | hit rate 0.76% among 410,000 | AID 588856, 2011 | Potency, µM (series often up to 46.1 µM), usual class: cytotoxic
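CellTiter-Glo luminescence gave cytotoxicity after 18 hours at 37 degrees C. The cells were HepG2 CAGA-GFP in 1% FBS DMEM, stimulated with 500 pg/mL TGF-beta after compound addition. %Activity was normalised to no-cell wells (complete cell-killing) and DMSO (no toxicity), and curves were fitted and classified.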
TGFb inhibitor: qHTS for Inhibitors of TGF-b | HepG2 CAGA-GFP TGF-b/SMAD3 reporter, GFP fluorescence, 18 h; TGF-beta stimulated, 500 pg/mL final | Potency, µM (highest dose often 46.1 µM), actives largely listed as inhibitors | hit rate 1.2% among 410,000; further: nearly all actives have a fitted effect of over 65% in size
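Inhibition of TGF-beta-driven CAGA-GFP reporter expression in HEPG2 cells is measured by cellular GFP fluorescence after 18 h stimulation with 500 pg/mL recombinant TGF-beta in 1% FBS medium at 37 degrees C.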
KB-3-1 tox: qHTS assay for MDR1-selective chemotherapeutics: Primary screen using the parental adenocarcinoma cell KB-3-1; AID 1347075, 2019; hit rate 1.4% among 400,000; KB-3-1 viability, CellTiter-Glo ATP luminescence, 72 h; Potency, µM (series often up to 46.1 µM), hits mostly cytotoxic; further: nearly all actives have a fitted effect of over 60% in size
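Using CellTiter-Glo luminescence, growth of non-resistant KB-3-1 adenocarcinoma cells is assessed 72 h after pin-tool compound addition at 37 °C. Normalized responses across the concentration series yield fitted curves.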
HT1080 IDH1KD tx: qHTS for induction of synthetic lethality in tumor cells producing 2HG: qHTS for the HT-1080-IDH1KD cell line; HT-1080 IDH1 knockdown viability, ATP luminescence, 48 h; AID 686971, 2013; Potency, µM (top dose mostly 46.1 µM), actives largely listed as cytotoxic; hit rate 2% among 360,000
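In this qHTS, HT-1080 cells depleted of IDH1 are exposed for 48 h at 37 °C to compound titrations. Toxicity is scored from CellTiter-Glo luminescence, with DMSO as full viability and medium alone as none.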
HT1080NT lethal: qHTS for induction of synthetic lethality in tumor cells producing 2HG: qHTS for the HT-1080-NT fibrosarcoma cell line; HT-1080-NT fibrosarcoma viability, CellTiter-Glo ATP luminescence, 48 h; hit rate 1.6% among 360,000; Potency, µM (series often up to 46.1 µM), most hits filed as cytotoxic; AID 686970, 2013;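 further: NT is the 2HG producing partner of a matched IDH1 knockdown line; nearly all actives have a fitted effect of over 55% in size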
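Compounds were tested in concentration-response format on HT-1080-NT cells for 48 hours at 37 degrees C. Cell viability came from CellTiter-Glo luminescence; curves were classified by r2, response magnitude and activity.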
KB-V1 cytotox: qHTS assay for MDR1-selective chemotherapeutics: Primary screen using the drug-selected MDR subline cells KB-V1; KB-V1 MDR cells viability, CellTiter-Glo, 72 h; hit rate 3.4% among 400,000; Potency, µM (top dose mostly 46.1 µM), usual class: cytotoxic; further: nearly all actives have a fitted effect of over 60% in size
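Cytotoxicity toward P-gp-expressing KB-V1 cells was determined as loss of CellTiter-Glo luminescence after 72 h at 37 degrees C. Compounds were tested in quantitative HTS format across a concentration range, with curves fitted to normalized data.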
Numbers stand for hits; n = inactive; u = inconclusive; x = no result shown. The call rests on the fitted dose curve; in most records, active means well fitted curve in the direction sought with a large enough effect; inconclusive means small, poorly fitted or top-dose-only effect, or another doubt; inactive means no such curve, though single readings can be large; an effect the other way counts as inactive or inconclusive.

SMILES	HepG2 tox	TGFb inhibitor	KB-3-1 tox	HT1080 IDH1KD tx	HT1080NT lethal	KB-V1 cytotox
CC1=NN(c2ccccc2)C(=O)C1N=Nc1ccc(N)cc1 (stereo not given)	n	n	u	23µM	n	n
CCc1cc(C(=O)Nc2cc(S(=O)(=O)N(CC)CC)ccc2N2CCOCC2)sc1C	n	u	n	n	n	n
CCCCOC(=O)c1ccc(NC(=O)c2ccoc2C)cc1	n	n	n	n	n	10µM
Oc1cc(NCc2ccc(F)cc2)cc2cccnc12	11µM	u	6.5µM	x	x	n
CCOc1ccc(NC(=O)c2ccc(OCC3CCCO3)cc2)cc1S(=O)(=O)N(CC)CC (stereo not given)	n	n	n	u	n	2.6µM
COc1ccc(S(=O)(=O)c2c(O)c3ccc(C(=O)NCc4ccccc4)cc3[nH]c2=O)cc1	n	n	n	x	x	n
S=C(NN=C(c1ccccc1)c1ccccn1)N(Cc1ccccn1)Cc1ccccn1	n	u	u	8.2µM	16.4µM	n
O=C(CC12CC3CC(CC(C3)C1)C2)N1CCCOC1	n	n	n	n	n	n
COc1ccc(NC(=O)c2noc3c2CCCC3)cc1Cl	n	n	n	x	x	n
O=c1oc(-c2ccccc2)cc(Cl)c1Cl	n	11µM	u	9.2µM	16µM	u
COc1ccc(C(=O)Nc2nc(-c3nnn(-c4ccc(F)cc4F)c3C)ns2)cc1	n	u	n	x	x	u
Cc1cc(OCCCCNC(C)C)cc(C(C)C)c1	n	n	n	n	n	21µM
C/C(=N\NC(=O)c1ccccc1Cl)c1ccccn1	n	u	u	u	u	n
COc1cc(/C=C2\SC(=S)N(CCC(=O)Nc3ccccc3)C2=O)cc(OC)c1OC	n	n	n	u	u	n
Cc1ccc2[nH]c(-c3ccccc3)cc(=O)c2c1	n	u	0.29µM	1µM	0.73µM	u
Cc1ccc(-c2c[n+](Cc3ccc(Cl)c(Cl)c3)c3n2CCC3)cc1	n	u	3.7µM	u	u	n
Cc1ccc(S(=O)(=O)N2CCCCC2)cc1NC(=O)Cn1ncc(Cl)c(Cl)c1=O	n	u	u	15µM	21µM	n
CC(C)C(C(=O)Nc1nccs1)N1C(=O)c2ccccc2C1=O (stereo not given)	6.31µM	n	n	n	n	n
CCc1ccc2nc(N(Cc3cccnc3)C(=O)Cc3ccccc3)sc2c1	n	n	x	x	x	x
C#CCn1c2ccccc2c2nc3ccccc3nc21	n	n	n	n	n	18µM
COC(=O)[C@@]1(Cc2ccc(OC)cc2)[C@H]2c3cc(C(=O)N4CCCC4)n(Cc4cc(C)n(C)n4)c3C[C@H]2CN1C(=O)c1ccccc1	x	x	n	n	n	n
N#CNC(=Nc1cccc(F)c1)SCc1cccc(F)c1	n	10µM	u	n	n	u
COc1ccccc1/C=C/C=N/n1c(-c2ccc(F)cc2)n[nH]c1=S	n	n	u	n	n	u
CCc1c(C)nc2ncnn2c1Nc1ccc(C(C)=O)cc1	n	n	n	n	n	n
CCC(C)NC(=O)c1cc2cc(S(=O)(=O)N3CCCCC3)ccc2n1C (stereo not given)	n	n	x	x	x	x
SMILES	HepG2 tox	TGFb inhibitor	KB-3-1 tox	HT1080 IDH1KD tx	HT1080NT lethal	KB-V1 cytotox
CCCc1c(-c2ccc(Cl)cc2)ncn1CCc1ccccc1OC	x	x	u	u	u	18.4µM
CC(O)(c1ccccc1)c1nc(/C=C/c2ccccc2)cs1 (stereo not given)	n	n	n	u	u	n
COc1ccc(-c2sc3ccccc3c2-c2ccc(OCCN(C)C)cc2)cc1	n	u	u	u	23µM	u
O=C(Nc1ccc(Cl)c(C(F)(F)F)c1)C1Cc2c(-c3ccccc3)ccnc2O1 (stereo not given)	11.2µM	14.1µM	n	u	u	n
Cc1cc(C)n(Cc2ccc(NC(=O)c3ccc(COc4ccccc4Br)cc3)cc2)n1	n	n	16µM	u	u	2.6µM
O=[N+]([O-])c1ccc(/C=N/Nc2nc(N3CCCCCC3)nc(N3CCCCCC3)n2)o1	n	n	6.5µM	u	u	u
O=C(NCc1ccccc1Br)C1CCCN(C(=O)N2CCOc3ccccc32)C1 (stereo not given)	n	u	n	x	x	n
COc1cc(C(=O)NCc2ccc3c(c2)CCN3C(=O)c2ccncc2)cc(OC)c1OC	n	n	n	x	x	n
COc1ccccc1NC(=O)CSc1nc2ccccc2n1C(C)=O	n	n	n	n	n	16µM
CCOc1cc(C2c3c(oc4cc(C)c(Cl)cc4c3=O)C(=O)N2Cc2ccco2)ccc1O (stereo not given)	n	n	u	n	n	1.84µM
CCOc1ccc(CCNC(=O)c2cc(C)nc3c2c(C)nn3-c2cccc(F)c2)cc1	n	n	n	x	x	n
C=C(C)c1cccc(C(C)(C)NC(=O)Nc2ccc(OC)cc2)c1	n	n	n	n	n	n
Cc1ccc2nc(-c3ccccn3)[nH]c2c1	n	n	u	18µM	u	18µM
COc1cc(CN2CC(=O)N(c3ccc(C)c(C)c3)C2=S)cc(OC)c1OC	n	n	u	n	n	16µM
CCc1c(C(C)=O)oc2ccc3c(C)cc(=O)oc3c12	n	n	n	n	n	n
COc1ccc2c(CNC3CCC(C)CC3)c(C(=O)O)n(Cc3ccc(F)cc3)c2c1 (stereo not given)	n	u	n	x	x	n
CCc1ccc(-n2c(SCc3cccc(F)c3)nc3[nH]ncc3c2=O)cc1	20µM	u	n	x	x	n
Nc1ccc(C(=O)N/N=C/c2cn(Cc3cccc(F)c3)c3ccccc23)cc1	n	1.3µM	n	n	n	u
CC(C)COc1ccc(C(=O)OCCN2CCCCC2)cc1	n	n	n	n	u	n
Cc1nn(C)c(C(=O)Nc2ccn(Cc3ccccc3F)n2)c1[N+](=O)[O-]	n	n	n	n	n	26µM
Cc1ccc(/C=C/C(=O)N2CCN(S(=O)(=O)c3c(C)c(C)cc(C)c3C)CC2)o1	n	u	n	u	n	n
COc1cccc(Cn2c(=O)n(-c3cccc(Cl)c3C)c(=O)c3c4c(sc32)CN(C(C)=O)CC4)c1	n	n	u	x	x	u
COc1ccc2nc(C)cc(SCC(=O)N/N=C/c3ccc(O)c(O)c3)c2c1	n	n	n	n	n	n
